The text below walks through data of PubChem BioAssay (NCI).

The nature of experiment [1]: NCI Yeast Anticancer Drug Screen. Data for the rad50 strain (AID 155).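 Note: 0% = growth of vehicle-only cultures of the same strain.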 The settings on record: S. cerevisiae rad50 strain growth inhibition; at 50.0 µM; active compounds read high. An outline of the steps: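 Growth of the mutant yeast was measured after compound exposure and referenced to vehicle-treated cultures.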
Experiment [2] is described as follows: NCI Yeast Anticancer Drug Screen. Data for the sgs1 mgt1 strain (AID 161).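 Note: 0% = growth of cultures given vehicle only.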 The settings on record: S. cerevisiae sgs1 mgt1 strain, at 50.0 µM, active compounds read high. An outline of the steps: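 Percent growth inhibition was derived by comparing compound-exposed mutant yeast with vehicle-exposed cultures. The strain carries alterations in DNA damage repair.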

Experiment [3] in a line: NCI Yeast Anticancer Drug Screen. Data for the cln2 rad14 strain (AID 165).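 Note: 0% = growth equal to vehicle treated cultures.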 The settings on record: S. cerevisiae cln2 rad14 strain, active compounds read high. Put shortly: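 Yeast strain cln2 rad14, bearing defects in cell cycle control and DNA repair, serves as the test system; values reflect growth inhibition compared with vehicle.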
A short description of experiment [4]: NCI Yeast Anticancer Drug Screen. Data for the bub3 strain (AID 167). The settings on record: S. cerevisiae bub3 mutant strain, active compounds read high. Put shortly:
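Whole-cell yeast assay. The mutant strain was incubated with compounds, and growth inhibition was determined by comparison with vehicle-treated cells.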

Experiment [5] can be described thus: NCI Yeast Anticancer Drug Screen. Data for the mlh1 rad18 strain (AID 175). The settings on record: S. cerevisiae mlh1 rad18 strain growth inhibition, active compounds read high. Put shortly: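 Steps: expose repair-defective yeast to compound; measure growth; express inhibition against vehicle-treated controls.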
The nature of experiment [6]: NCI Yeast Anticancer Drug Screen. Data for the mec2-1 strain (AID 157). The settings on record: S. cerevisiae mec2-1 strain, active compounds read high. An outline of the steps:
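Using mec2-1 yeast: add compound, measure growth, express inhibition versus vehicle-treated cultures.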

[7] abbreviates: at 5.0 µM (retest, dose inferred, filed as 0.5).
The mark [8] stands for this setting: at 50.0 µM (retest, dose inferred, filed as 5.0).

Structures are written as SMILES. Values joined by “and” are separate entries in the source; they are usually repeats but may differ in a detail not shown here. Equal entries are not always repeated. Compounds without any hit were thinned out: in the full panel of roughly 79,000, 15% have a hit. Values without a mark were called inactive. Active and inactive are the calls of the source. Cut-off read from the data, not from the text of the source: active = growth inhibition above about 70%; inactive = the rest.

As to `OCCN1CCNCC1`, the growth inhibition is 4.4% and -9.55% in experiment [1]; 4.95% and -17.8% in experiment [2]; 8.3% and -15.8% in experiment [3] (at 50.0 µM); -23.5% and 13.4% in experiment [4] (at 50.0 µM); 1.75% and -19.2% in experiment [5] (at 50.0 µM).

In the case of `OC1COCOC1C1OCOCC1O` (stereo not given), the growth inhibition in experiment [6] (at 50.0 µM) is -2.7% and -8.35%; in experiment [2] it was 2.3% and 19.4%; in experiment [3] (at 50.0 µM) it was -18.2% and -29%; in experiment [4] (at 50.0 µM), -1.9% and -4.2%; in experiment [5] (at 50.0 µM) it was -5.6% and -0.85%.

For the compound `Fc1cccc(F)c1C1SCc2nc3cc4ccccc4cc3n21` (stereo not given), the growth inhibition in experiment [6] (setting [7]) is 24%; in experiment [6] (setting [8]), 66%; in experiment [6] (at 50.0 µM), 56.3%; in experiment [3] (setting [7]) it was 27%; in experiment [3] (setting [8]), 31%; in experiment [3] (at 50.0 µM), 80.1% (active). Moreover, the growth inhibition in experiment [4] (setting [7]) was 30%; in experiment [4] (setting [8]), 75% (active); in experiment [4] (at 50.0 µM), 80.2% (active); in experiment [5] (setting [7]) it was 28%; in experiment [5] (setting [8]), 75% (active); in experiment [5] (at 50.0 µM) it was 42.5%.

For the compound `N=C(N)SCCc1ccccn1`, the growth inhibition in experiment [1] is -30.3% and -8.8%; in experiment [6] (at 50.0 µM), -27.9% and -24.2%; in experiment [2], -35.1% and -28%; in experiment [3] (at 50.0 µM) it was -16.1% and -19.4%; in experiment [4] (at 50.0 µM), -44% and -39.1%; in experiment [5] (at 50.0 µM) it was -18.4% and -1.55%.

With `CC1CC(C)(C)C2=NCCN21` (stereo not given), the growth inhibition is 2.25% and -8.15% in experiment [1]; -23.6% and -28.6% in experiment [6] (at 50.0 µM); -4.8% and 8.8% in experiment [2]; -3.2% and 18.6% in experiment [3] (at 50.0 µM); -7.3% and 14.2% in experiment [4] (at 50.0 µM); -0.7% and -3.25% in experiment [5] (at 50.0 µM).

With `CC(OC(=O)c1ccccc1)C(OC(=O)c1ccccc1)C(OC(=O)c1ccccc1)c1cnn(-c2ccccc2)n1` (stereo not given), the growth inhibition is 14.8% and 35.7% in experiment [1]; -2.35% and -1.9% in experiment [6] (at 50.0 µM); 19.1% and -9.45% in experiment [3] (at 50.0 µM); 10.1% and 16.1% in experiment [4] (at 50.0 µM); 6.7% and 32% in experiment [5] (at 50.0 µM).

For the compound `CC(O)C(O)C(O)C(O)CO` (stereo not given), the growth inhibition in experiment [1] is 17.1% and -19.8%; in experiment [2], -15.2% and -4.65%; in experiment [3] (at 50.0 µM) it was 14.2% and -28.2%; in experiment [4] (at 50.0 µM) it was -18.9% and -5.9%; in experiment [5] (at 50.0 µM), 0.15% and -4.05%.

Regarding `CC(C)(CO)C(O)C(=O)NCCS(=O)(=O)O` (stereo not given), the growth inhibition in experiment [1] is -6.8% and -16.3%; in experiment [6] (at 50.0 µM), -4.35% and -1.8%; in experiment [2], 15.2% and 3.4%; in experiment [4] (at 50.0 µM), 9.05% and 21.9%; in experiment [5] (at 50.0 µM) it was -3.1% and -27.3%.

On to `COC(=O)CCC1C(C)(C(C)=O)CCC2C1(C)CCC1(C)C3CC(C)(C)CCC3(C)CCC21C` (stereo not given), for which the growth inhibition is 1.05% and -5.35% in experiment [6] (at 50.0 µM); -11.8% and -15.2% in experiment [2]; -7.8% and -3.65% in experiment [3] (at 50.0 µM); -3.9% and -2.15% in experiment [4] (at 50.0 µM); 13.8% and 4.4% in experiment [5] (at 50.0 µM).

In the case of `O=C1Nc2c(cc([N+](=O)[O-])cc2[N+](=O)[O-])C1=O`, the growth inhibition in experiment [6] (at 50.0 µM) is 7.6% and -0.75%; in experiment [2], -5.1% and 2.05%; in experiment [3] (at 50.0 µM) it was -0.05% and -12.1%; in experiment [4] (at 50.0 µM), -2.4% and 3.95%; in experiment [5] (at 50.0 µM), -1.1% and 2.6%.

In the case of `N=C(N)/C=C\C(=O)O`, the growth inhibition was 1.65% and 2.05% in experiment [1]; 4.4% and -11.1% in experiment [2]; 17.4% and 14.3% in experiment [3] (at 50.0 µM); -21.4% and -33.8% in experiment [4] (at 50.0 µM); -4.9% and -14.8% in experiment [5] (at 50.0 µM).

With `OCC(O)C1OC(Oc2ccccc2)C(O)C(O)C1O` (stereo not given), the growth inhibition is 2.5% and 35.6% in experiment [1]; 32.9% and -1.85% in experiment [6] (at 50.0 µM); -3% and -28.4% in experiment [3] (at 50.0 µM); 31.3% and 7.35% in experiment [4] (at 50.0 µM); 24% and 17.4% in experiment [5] (at 50.0 µM).

For the compound `COc1cc(-c2[o+]c3cc(O)cc(O)c3cc2O)cc(O)c1O`, the growth inhibition is 28.6% and 0.3% in experiment [1]; 17.6% and -25.1% in experiment [6] (at 50.0 µM); 23.1% and 0.7% in experiment [2]; 12.5% and -24.9% in experiment [3] (at 50.0 µM); 30.2% and 24.2% in experiment [5] (at 50.0 µM).

Consider `O=C(O)/C=C/C(=O)Nc1ccccc1`, for which the growth inhibition is -4.8% and -26.8% in experiment [1]; -18.7% and -22% in experiment [6] (at 50.0 µM); -11.8% and -14.3% in experiment [2]; 0.25% and -30.4% in experiment [3] (at 50.0 µM); -2.8% and -10.2% in experiment [4] (at 50.0 µM); 4.15% and -1.65% in experiment [5] (at 50.0 µM).
